# From PubChem BioAssay
# HNF4A DNA FP – change in binding of human HNF4 alpha to DNA; P41235; HNF4a-FITC DNA binding, fluorescence polarization, 1 h; activity change, % at 10 µM; 0.3% of 360,000 active; AID 1224865; in the data active = activity change above about 30%, passing the limit was not always enough
# IDE cell inh – inhibitors of human insulin-degrading enzyme in cells | HEK cells, FAbetaB cleavage, fluorescence polarization | inhibition, % at 5.59 µM | 0.41% of 320,000 active | AID 434962;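 active = percent inhibition above the average of all tested compounds plus 3 SD, set per screening campaign, cut at about 16% in these data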;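 also: IDE supplied by intact live HEK cells; FP after avidin binding of uncleaved biotin substrate so inhibition keeps polarization high; 0% = DMSO wells and 100% = 60 µM reference IDE inhibitor Ii1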
# Target sequence (P14735 whole entry, looked up): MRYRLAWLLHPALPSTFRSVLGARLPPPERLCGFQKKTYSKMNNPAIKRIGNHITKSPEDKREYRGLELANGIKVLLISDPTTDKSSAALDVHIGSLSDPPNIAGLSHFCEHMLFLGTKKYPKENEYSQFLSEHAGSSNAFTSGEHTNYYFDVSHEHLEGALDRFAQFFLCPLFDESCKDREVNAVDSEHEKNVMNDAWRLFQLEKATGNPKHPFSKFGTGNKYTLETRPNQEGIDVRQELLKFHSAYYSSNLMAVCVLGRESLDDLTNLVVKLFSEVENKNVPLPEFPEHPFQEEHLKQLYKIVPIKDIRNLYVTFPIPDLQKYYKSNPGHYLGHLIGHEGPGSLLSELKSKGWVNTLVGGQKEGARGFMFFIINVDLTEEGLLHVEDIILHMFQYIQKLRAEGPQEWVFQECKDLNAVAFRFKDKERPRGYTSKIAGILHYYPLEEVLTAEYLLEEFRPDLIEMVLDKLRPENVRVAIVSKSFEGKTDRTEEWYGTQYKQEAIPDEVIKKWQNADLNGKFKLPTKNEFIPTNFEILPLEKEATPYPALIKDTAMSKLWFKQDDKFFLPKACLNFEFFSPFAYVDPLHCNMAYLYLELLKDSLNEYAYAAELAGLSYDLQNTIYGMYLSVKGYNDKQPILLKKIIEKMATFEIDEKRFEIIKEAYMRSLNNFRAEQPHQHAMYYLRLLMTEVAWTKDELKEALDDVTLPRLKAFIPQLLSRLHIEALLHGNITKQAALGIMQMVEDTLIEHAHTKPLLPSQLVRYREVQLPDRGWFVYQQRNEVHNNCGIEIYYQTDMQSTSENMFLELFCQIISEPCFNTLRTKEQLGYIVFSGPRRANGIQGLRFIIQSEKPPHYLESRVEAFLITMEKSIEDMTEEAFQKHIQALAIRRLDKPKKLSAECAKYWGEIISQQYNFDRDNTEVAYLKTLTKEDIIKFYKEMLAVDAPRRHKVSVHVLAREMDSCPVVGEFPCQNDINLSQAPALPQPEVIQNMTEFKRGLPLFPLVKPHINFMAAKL
# IDE act – activators of human insulin-degrading enzyme in cells; HEK cells, FAbeta-B cleavage, fluorescence polarization; 0% vehicle, 100% cell-free pure enzyme wells; activation, % at 5.96 µM; 0.073% of 340,000 active;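 active = activation above the mean of all tested compounds plus 3 SD, set per screening campaign, cut at about 17% in these data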
# TPT1 inhibitor – inhibitors of Candida albicans tRNA 2'-phosphotransferase TPT1. inhibition, % at 5 µM. 0.81% of 300,000 active. recombinant caTPT1, FP RNA substrate dephosphorylation. AID 1962;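 active = inhibition above the mean of all tested compounds plus 3 SD, set per screening campaign, cut at about 24% in these data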;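 also: plate controls were DMSO alone for no effect and ferristatin control at 100 nM for full effect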
# CRFBP-R2 agonist – CRF-BP/CRF-R2 complex agonism; 0.46% of 350,000 active; AID 588473; activation, % at 13.2 µM; HEK293 CRF-R2/CRF-BP, calcium dye fluorescence (FLIPR); percent of saturating CRF peptide response;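 active = activation of at least 50%, plus an integration ratio under a set limit after plate pattern correction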;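 also: plate controls were neutral control wells without compound for no effect and CRF at EC100 for full effect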
# Numbers without * were called inactive; · = no result given. Shown are actives, neighbours in structure and some others; about 1.4% of the full set was active somewhere.
SMILES,HNF4A DNA FP,IDE cell inh,IDE act,TPT1 inhibitor,CRFBP-R2 agonist
CN(C)c1ccc(/C=C(/C#N)C(=O)Nc2nc3c(s2)CCN(Cc2ccccc2)C3)cc1,-9,·,-44,·,158*
COc1ccc2c3c(cccc13)C(=O)CC2,-91,·,43*,·,139*
COc1nc(-c2ccc(Cl)cc2Cl)nc2ccccc12,-2,-2,3,-2,1
CN(N=Nc1ccc([N+](=O)[O-])cc1)c1ccccc1,-130,-2,3,-1,84*
O=C(CS)Nc1ccc2ccccc2c1,-1,17*,-13,0,0
CCN(CC)c1ncnc2c1ncn2[C@H]1CN(Cc2ccncc2)C[C@@H](CO)O1,0,·,·,·,·
CCN(CC)c1ccc(/C=N/NC(=O)c2cc(C)nc3ccccc23)cc1,-2,10,-2,1,0
O=C(Nc1cccc2ccccc12)c1ccco1,3,·,·,·,·
Cc1cc(S(=O)(=O)Nc2nc(CN3CCOCC3)nc3sc4c(c23)CCC4)ccc1F,4,-3,-8,·,-1
O=C(Nc1ccccc1)c1csc(-c2ccccc2)n1,6,0,2,-2,3
COc1cc(C(=O)NCC(c2ccc(F)cc2)N2CCOCC2)ccc1OCc1ccccc1Cl (configuration not stated),-2,-3,1,2,1
COCCCn1c(=O)/c(=C\c2ccc(OC(F)F)c(OC)c2)s/c1=C(/C#N)C(=O)NCCOC,74*,-6,5,14,6
O=[N+]([O-])c1ccc(/C=N/Nc2nc(-c3ccccc3)c3cc(Br)ccc3n2)o1,4,-5,6,19,5
COc1ccc(NC(=O)c2cc([N+](=O)[O-])ccc2N2CCCCC2)cc1,31*,-7,5,-2,-2
Cc1ccc(S(=O)(=O)N(C)C[C@@H]2OCc3cnnn3CCCC(=O)N([C@@H](C)CO)C[C@@H]2C)cc1,-5,·,·,·,7
Cc1cc(C)c2c(N)c(C(=O)NN)sc2n1,1,0,-3,1,4
CC1(C)CCc2cc(-c3ccnc(=S)[nH]3)ccc2O1,0,26*,-25,2,-3
COc1ccc(OC(C)C(=O)NC2CC(C)(C)NC(C)(C)C2)cc1 (configuration not stated),-1,-6,8,1,-1
O=C(NCC(c1ccco1)N1CCCC1)c1cc2cc(Cl)ccc2o1 (configuration not stated),3,4,1,·,57*
CCCCC(=O)NNC(=S)NC(=O)c1ccc(C)cc1,-6,4,-3,-2,135*
CC(C)NS(=O)(=O)c1ccc(NC(=O)C(C)Oc2ccc(C(=O)c3ccccc3)cc2)cc1 (configuration not stated),2,0,3,0,162*
CN1C(=O)c2ccccc2NC(=O)[C@]12O[C@@H]2c1cccc(O)c1,-8,-2,1,24*,10
O=C(NNC(=S)NC(=O)c1sc2ccccc2c1Cl)c1ccc(Cl)cc1,-2,3,-14,-1,210*
CC1=C(C)/C(=N\OS(=O)(=O)c2ccccc2)C=CC1=O,-2,4,-1,3,57*
CCc1nc2ccc(C(=O)NCCc3ccccn3)cn2c1N(CC)CCOC,1,·,·,·,·
SMILES,HNF4A DNA FP,IDE cell inh,IDE act,TPT1 inhibitor,CRFBP-R2 agonist
CCN(CC)c1ccc(C=C2SC(=S)NC2=O)cc1,5,·,-105,·,168*
CCOC(=O)[C@@H]1[C@H]2COc3ccc(Br)cc3[C@@H]2N2C(=O)N(c3cccc(Cl)c3)C(=O)[C@@]12C,-3,-3,4,·,1
C#CCOCCOCCOCCNc1nc(N2CCN(C(=O)CCCCCCCCCCNC(=O)[C@@H](CCC(=O)O)n3cc(CCCCCN)nn3)CC2)nc(N2CCN(C(=O)CCCCCCCCCCNC(=O)[C@H](CCCCN)n3cc(C[C@@H](C)CC)nn3)CC2)n1,5,5,14,-4,149*
COc1ccc(NS(=O)(=O)c2ccc(O)c(NC(=O)c3cc4c(C)nn(-c5ccc(F)cc5)c4s3)c2)cc1,-29,-1,1,1,93*
CCOc1ccccc1-c1c2cc(O)c(=O)cc-2oc2cc(O)c(O)cc12,-89,·,-68,·,260*
COc1cc2oc3ccccc3c2cc1N(CC(=O)N1CCCCC1)S(=O)(=O)c1ccc(C)cc1,3,2,1,-1,89*
C=CCNC(=O)c1cc(-c2ccccc2)sc1N,11,·,·,·,·
O=C(Nc1ncc(Cc2ccc(SC(F)F)cc2)s1)c1ccc(OC(F)F)cc1,-1,7,3,0,68*
Cc1ccc(-c2ccc(/C=N/n3cnnc3)o2)cc1,0,-2,6,0,2
Cc1ccc(C(=O)NNC(=O)c2ccoc2C)s1,1,·,4,·,0
CCOC(=O)C1=C(C)N=c2sc(=Cc3cc(Cl)c(OCC(=O)O)c(Cl)c3)c(=O)n2C1c1cccc(OC)c1 (configuration not stated),97*,·,·,·,·
CC(C)(C)NC(=O)C(c1ccc(C(F)(F)F)cc1)n1c(=O)c(-c2ccco2)nc2ccccc21 (configuration not stated),42*,·,·,·,·
N=c1c2c(n(Cc3ccc(Cl)cc3)c3c1CCC3)CCC2,42*,3,7,1,-1
COc1ccc2[nH]c3c(NCCN4CCCCC4)ncnc3c2c1,-2,7,1,2,·
Cc1ccc(S(=O)(=O)c2ccccc2)cc1S,·,26*,·,0,·
COCCNc1cc(N)c([N+](=O)[O-])cc1[N+](=O)[O-],45*,0,8,6,0
COc1ccc(/C=C(\C#N)C(=O)Nc2cc(C)c(Cl)cc2OC)cc1O,8,-4,20*,3,1
CCCNC(=O)CN1C(=O)NC(Cc2c[nH]c3ccccc23)C1=O (configuration not stated),1,0,4,3,10
CCCCN=C(C)c1c(O)c2ccccc2oc1=O,-2,-2,2,-5,-1
O=C1NC(=O)C2(N1)c1ccccc1-c1ccccc12,4,·,6,·,-1
CCOc1ccc(NS(=O)(=O)c2ccc(C(=O)NCC(c3ccco3)N3CCCC3)cc2)cc1 (configuration not stated),2,5,-6,·,63*
O=C(COc1ccc(-c2ccccc2)cc1)NNC(=O)Nc1ccccc1,-4,-3,1,·,1
Cc1cc(C(=O)COc2cccc3cccnc23)c(C)n1C,-39,-7,8,-61,190*
COc1cccc2c1C(=O)c1c(O)c3c(c(O)c1C2=O)CC(O)(C(C)=O)CC3OC1CC(O)C(O)C(C)O1 (configuration not stated),-57,·,16,·,96*
